Screens (PubChem BioAssay)
FMDV RLuc – FMDV antiviral activity by Renilla signal | FMDV replicon cells, Renilla luciferase signal | Potency, µM (highest dose often 57.5 µM), inactives show at the highest dose activity change, negative = inhibition, hits mostly inhibitors | actives 0.32% (n = 120,000); further: nearly all actives have a fitted effect of over 55% in size
FMDV antiviral – shows antiviral activity against foot and mouth disease virus. FMDV antiviral cell assay, firefly luciferase signal. AID 1745856. actives 0.23% (n = 120,000). Potency, µM (doses to about 57.5 µM), inactives show at the top dose activity change, negative = inhibition, usual class: inhibitors; further: nearly all actives have a fitted effect of over 60% in size
* marks the source's active call; other numbers are inactive results; [ ] = dose if it differs, or a comment. A selection: hits, their analogues and other compounds. The true share with any hit is near 0.4%. The call rests on the fitted dose curve. On the % scale 0 is the no-effect control and ±100 the full control effect; potency means the concentration at half of the fitted maximal effect.

CCN(CC)C(=S)SC(C(=O)c1ccccc1)c1ccccc1 (stereo unspecified) was read as FMDV RLuc 12% and FMDV antiviral 9%.
O=C(NCCc1cccnc1)c1ccc2ccccc2c1 was read as FMDV RLuc 8% and FMDV antiviral 62%.
For CCNC(=O)N1CCN(CCCC(c2ccc(F)cc2)c2ccc(F)cc2)CC1 the results were FMDV RLuc inconclusive and FMDV antiviral 14%[11.5 µM].
`CCC[N+]1(CC#CCC(c2ccccc2)c2ccccc2)CCCCC1` gave FMDV RLuc 4µM* and FMDV antiviral inconclusive.
Screening O=S(=O)(Nc1nc2ccccc2nc1Nc1ccc(F)cc1)c1ccc(F)cc1 returned FMDV RLuc 3.5µM* and FMDV antiviral 2.5µM*.
Screening CCCC(C)NC(=O)c1cc(=O)[nH]c2ccc(S(=O)(=O)N(CC)CC)cc12 (stereo unspecified) returned FMDV RLuc -5% and FMDV antiviral -2%.
`CCc1ccc(C(=O)Nc2ccc3oc(C)nc3c2)cc1` gave FMDV RLuc 10µM* and FMDV antiviral -18%.
CC(=O)OC1CCC2(C=O)[C@H]3CCC4(C)C(C5=CC(=O)OC5)CCC4(O)[C@@H]3CCC2(O)C1 (stereo partly specified) was read as FMDV RLuc 2.5µM* and FMDV antiviral 1.4µM*.
Screening Cc1cccc(-c2c(C(N)=O)c(C)nc3sc4c(c23)CCCC4)c1 returned FMDV RLuc -10% and FMDV antiviral -22%.
Screening O=C(Nc1ccc(C(F)(F)F)cc1)C1CCN(c2nc3ccccc3o2)CC1 returned FMDV RLuc inconclusive and FMDV antiviral -24%.
Cc1cccc(-c2noc(-c3ccc(N4CCOCC4)c([N+](=O)[O-])c3)n2)c1 was read as FMDV RLuc 2% and FMDV antiviral -23%.
For CCc1cc(OCCCCOc2ccc(C=O)cc2OC)ccc1Cl the results were FMDV RLuc 17% and FMDV antiviral 23%.
CNc1nc2c(c(=O)n(C)c(=O)n2C)n1CC(O)COc1ccc(OC)cc1 (stereo unspecified) was read as FMDV RLuc 22µM* and FMDV antiviral inconclusive.
Screening CCS(=O)(=O)N1CCc2cc(C(=O)Nc3cccc(C(C)=O)c3)ccc21 returned FMDV RLuc 9% and FMDV antiviral 61%.
Screening CCOc1ccc2ccccc2c1C=O returned FMDV RLuc -4% and FMDV antiviral 18%.
Screening Fc1ccccc1-c1ccc(CNCC2CCNCC2)o1 returned FMDV RLuc -28% and FMDV antiviral -8%.
`CN(Cc1cccs1)C(=O)Cc1n[nH]c(=O)c2ccccc12` gave FMDV RLuc -1% and FMDV antiviral 15%.
`Cc1ccc(-c2csc(NC(=O)c3cnc4c(cnn4C(C)C)c3)n2)cc1C` gave FMDV RLuc inconclusive and FMDV antiviral 11µM*.
COc1ccc2cc(COC(=O)C3COc4ccccc4O3)ccc2c1 (stereo unspecified) was read as FMDV RLuc 12% and FMDV antiviral 0%.
For Cc1cccc(CNC(=O)c2ccc(Cn3c(=O)c4cccn4c4cccnc43)cc2)c1 the results were FMDV RLuc -5% and FMDV antiviral -11%.
COc1cc(OC)c(OC)cc1/C=C1\Oc2cc(OS(=O)(=O)c3ccc(C)cc3)ccc2C1=O was read as FMDV RLuc 11% and FMDV antiviral -3%.
Screening O=C(CSc1nc(C(F)(F)F)nc2ccccc12)NN1C(=O)NC2(CCCCC2)C1=O returned FMDV RLuc -18% and FMDV antiviral -2%.
`COc1cc(CNC(=O)c2nccnc2N)ccc1OCc1ccncc1` gave FMDV RLuc 10µM* and FMDV antiviral 22µM*.
Screening Cc1cc(C)n(-c2ncnc3scc(-c4ccc(Cl)cc4)c23)n1 returned FMDV RLuc -5% and FMDV antiviral -6%.
For O=C(Nc1ccnn1Cc1cccs1)c1ccc(S(=O)(=O)N2CCCC2)cc1 the results were FMDV RLuc inconclusive and FMDV antiviral 14µM*.
For COc1ccc(C)cc1NS(=O)(=O)c1ccc(-c2cnc(C3CC3)o2)cc1 the results were FMDV RLuc 16µM* and FMDV antiviral 14µM*.
COc1cccc(C(=O)N2CCC(c3nc4ccccc4s3)CC2)c1 was read as FMDV RLuc -4% and FMDV antiviral -8%.
`CN(C)c1ccc(N=Cc2c(O)ccc3ccccc23)cc1` gave FMDV RLuc -7% and FMDV antiviral 63%.
Screening Cc1cc(C(=O)Cn2cnc3c2c(=O)n(C)c(=O)n3C)c(C)n1C returned FMDV RLuc 42% and FMDV antiviral 0%.
`CCOc1ccc(/C=C(\C)[N+](=O)[O-])cc1` gave FMDV RLuc -27% and FMDV antiviral inconclusive.
For O=[N+]([O-])c1cccc(CON=C2CCC3(CC2)OCCO3)c1 the results were FMDV RLuc -8% and FMDV antiviral 2µM*.
Screening CCCCCC/C(C)=N/NC(N)=S returned FMDV RLuc -3% and FMDV antiviral 18%.
CC(=O)c1c(C)[nH]c(C(=O)CSc2ccc(Br)cc2)c1C was read as FMDV RLuc -18% and FMDV antiviral 48%.
For CC1=C(C(=O)N2CCOCC2)C(c2cc(Br)ccc2F)C2=C(CCCC2=O)N1 (stereo unspecified) the results were FMDV RLuc 8% and FMDV antiviral 3%.
For CCOC(=O)c1ccc(NCc2ccnc(N3CCOCC3)c2)nc1 the results were FMDV RLuc 28µM* and FMDV antiviral inconclusive.
CN(Cc1ccccc1)Cc1nc2c(c(=O)n(C)c(=O)n2C)n1CCc1ccccc1 was read as FMDV RLuc 5% and FMDV antiviral -14%.
`COc1ccc(S(=O)(=O)Oc2ccc3c(c2)O/C(=C\C=C\c2ccccc2)C3=O)cc1` gave FMDV RLuc -7% and FMDV antiviral 1%.
CCCCC(CC)CN=C(N)NC(N)=NCCCCCCN=C(N)NC(N)=NCC(CC)CCCC (stereo unspecified) was read as FMDV RLuc 28µM* and FMDV antiviral inconclusive.
Cc1ccc(C(=O)NC2CCN(CCOC(C)C)CC2)s1 was read as FMDV RLuc -2% and FMDV antiviral -4%.
`CCOc1ccc(CN2CCN(c3ncnc4sccc34)CC2)cc1` gave FMDV RLuc 0.89µM* and FMDV antiviral 1.1µM*.
Screening Oc1ccc2c(c1)OCCOCCOc1cc(O)ccc1OCCO2 returned FMDV RLuc 10% and FMDV antiviral 19%.
Screening Cc1cc2ccccc2n1CC(=O)N1CCN(CC(=O)N2CCCCCC2)CC1 returned FMDV RLuc -17% and FMDV antiviral -9%.
O=C(Nc1nc(C23CC4CC(CC(C4)C2)C3)cs1)c1ccc(=O)[nH]c1 was read as FMDV RLuc -9% and FMDV antiviral 10%.
Cc1cc(C)c(Nc2ncnc3c2cnn3C)c(C)c1 was read as FMDV RLuc -3% and FMDV antiviral 3%.
Cn1c(=O)n(C)c2cc(NS(=O)(=O)c3ccc(Cl)cc3)c(NCc3ccccc3)cc21 was read as FMDV RLuc 396% and FMDV antiviral 294%.
Screening CCOc1ccc(S(=O)(=O)Nc2nc3ccccc3nc2Nc2ccc(F)cc2)cc1 returned FMDV RLuc 2% and FMDV antiviral 3%.
Screening Nc1nccnc1C(=O)NCc1ccc(Oc2cccc(F)c2)nc1 returned FMDV RLuc 8.9µM* and FMDV antiviral inconclusive.
